Compound activity from PubChem BioAssay.
Most compounds without a hit are left out; they make up all but 6.8% or so of the library.
MK inhibit = S. pneumoniae mevalonate kinase inhibition | purified MK, PK/LDH-coupled NADH absorbance 340 nm | AID 555 | 0.48% of 65,000 active | inhibition, % at 10 µM;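 active = ranked among the strongest by inhibition in the single 10 µM screen, a fixed top-ranked set picked for dose follow-up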
Abs 340nm = compounds absorbing at 340 nm; compound absorbance at 340 nm, fold over control; fold change at 10 µM; 65,000 tested, under 10 active;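 active = at 10 µM dose, initial 340 nm absorbance at least 2 fold that of control wells; inactive = change under 2 fold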;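 also: initial absorbance extrapolated from kinetic A340 decline of NADH oxidation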
DPM-DC inhibit = inhibitors of Streptococcus pneumoniae diphosphomevalonate decarboxylase; 0.49% of 65,000 active; calls only at 10 µM; purified DPM-DC, PK/LDH coupled NADH fluorescence;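 active = the 320 compounds with the highest percent inhibition in the single-dose primary screen, excluding strongly autofluorescent ones, cut at about 32% in these data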;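 also: kinetic rate of NADH fluorescence loss reporting ADP formed by the decarboxylase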
Autofluor 339 = intrinsic fluorescence of library compounds, ex339/em460 – biochemical, MLSMR library, data from DPM-DC assay, artefact control, profiling panel; compound autofluorescence, ex339/em460 nm, NADH buffer; hits give high values; 1 = no-compound wells, NADH background; fluorescence fold increase at 10 µM; 5.5% of 65,000 active; AID 709;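 active = at 10 µM, mean starting fluorescence two-fold or more over control wells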;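 also: signal is the first read of a kinetic run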
Spn PMK inh = inhibitors of Streptococcus pneumoniae phosphomevalonate kinase. AID 539. purified PMK, PK/LDH-coupled NADH absorbance 340 nm. 0.49% of 65,000 active. inhibition, % at 10 µM;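 active = top-ranked compounds by inhibition in the single 10 µM screen, taking a fixed number of the strongest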;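 also: 0% = full reaction with DMSO carrier and 100% = background rate without enzyme reaction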
NADH coupling = blocks coupling enzymes of NAD/NADH assays; coupled PK/LDH NADH assays, four targets; IC50, µM (highest dose often 10 µM), for the others: at the top dose inhibition; 0.02% of 65,000 active;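 active = single-dose screening hits from any of four coupled enzyme assays that gave an IC50 when retested across doses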;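 also: the DPM-DC format reads NADH fluorescence rather than 340 nm absorbance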
An asterisk follows results filed as active; i = inactive; nt = no result shown; + = active, no number.

SMILES | MK inhibit | Abs 340nm | DPM-DC inhibit | Autofluor 339 | Spn PMK inh | NADH coupling
CC1CCN(C(=O)CSc2nc(N)c3c4c(sc3n2)CN(C)CC4)CC1 | 5 | 1.1 | nt | 2.1* | 0 | 3%
COc1ccc2[nH]c(C(=O)O)c(CCNC(C)=O)c2c1 | 3 | 1 | i | 2.5* | 11 | 12%
CCOC(=O)c1c(NC(=O)c2cccs2)sc2c1CCC2 | 2 | 1.1 | nt | 2.3* | 0 | 1%
CC(C)OCCCn1c(=N)c(C(N)=S)cc2c(=O)n3ccccc3nc21 | 0 | 1.1 | i | 1.9 | 10 | 7%
Cc1ccc(-c2cn3nc(C)c(C)nc3n2)cc1 | 8 | 1 | nt | 2.9* | 12 | 4%
Cc1ccc(S(=O)(=O)c2cc3c(=O)n4ccccc4nc3n(C)c2=N)cc1 | 12 | 0.99 | i | 1.9 | 9 | 13%
CCCOc1ccc2oc(=O)c3c(c2c1)CCCN3C(=O)CN1CCN(C(=O)c2ccco2)CC1 | 7 | 1.1 | i | 3* | 6 | 7%
CCCC(=O)Nc1cc(-c2cn3cccnc3n2)ccc1OC | 0 | 1.1 | nt | 4.5* | 13 | 7%
COc1cccc(OCC(=O)Nc2c(C(=O)Nc3ccc(OC)cc3OC)oc3ccccc23)c1 | 0 | 1.1 | nt | 5* | 13 | 7%
COc1ccccc1C(=O)N1CCN(c2nc3cc(C)c(C)cc3cc2C#N)CC1 | 7 | 1 | i | 2.8* | 9 | 10%
CCCOc1ccc(/C(O)=C2/C(=O)C(=O)N(CCN(CC)CC)C2c2ccncc2)cc1 (centres undefined) | 5 | 1 | i | 1.1 | 0 | 2%
O=C(c1cc2ccccc2o1)c1cccs1 | 3 | 1.2 | i | 1.1 | 1 | 1%
Cn1c(/N=C/c2ccc3c(c2)OCO3)nc2ccccc21 | 10 | 1.1 | nt | 2.1* | 8 | 9%
CCOC(=O)CNC(=O)Cn1cnc2ccc(S(=O)(=O)N3CCC(C)CC3)cc2c1=O | 0 | 1 | i | 1.1 | 5 | 2%
O=C(CN1C(=O)CSc2ccccc21)Nc1ccccc1C(=O)N1CCOCC1 | 14 | 1.1 | i | 1.1 | 8 | 7%
COc1cccc(N2C(=O)C3C(C2=O)C2C=CC3C23CC3)c1 (centres undefined) | 0 | 1 | i | 1 | 15 | 5%
CC(C)(C)OC(=O)NCCC(=O)Oc1ccc2ccc(=O)oc2c1 | 6 | 1 | nt | 2.3* | 9 | 8%
CCOC(=O)CSc1nnc(CNC(=O)c2ccc(S(=O)(=O)N3CCCCC3)cc2)n1C | 0 | 1 | i | 1.1 | 0 | 0%
O=C(Nc1ccc2oc(-c3ccccc3Cl)nc2c1)c1cncc(Br)c1 | 0 | 1 | i | 1.4 | 11 | 4%
CCOc1ccccc1-n1c(SCC(=O)NC(C)CC)nnc1-c1ccoc1C (centres undefined) | 3 | 0.99 | i | 1.1 | 0 | 1%
CCCCCn1c(=NC(=O)c2ccco2)c(C(=O)OCC)cc2c(=O)n3ccccc3nc21 | 5 | 1.1 | i | 3* | 9 | 9%
COC(=O)c1cc2c(C)nn(-c3ccccc3)c2s1 | 11 | 1 | i | 1.6 | 7 | 6%
N=c1c(C(=O)NCc2ccco2)cc2c(=O)n3ccccc3nc2n1Cc1ccccc1 | 12 | 1 | i | 2.4* | 16 | 17%
Cc1oc2cc(O)ccc2c(=O)c1N1C(=O)c2ccccc2C1=O | 4 | 1.1 | + | 1.8 | 0 | 13%
COc1ccccc1-n1nnnc1SCc1cc2c(cc1Br)OCO2 | 1 | 1 | i | 1 | 0 | 1%
SMILES | MK inhibit | Abs 340nm | DPM-DC inhibit | Autofluor 339 | Spn PMK inh | NADH coupling
CC1(C)CC(=O)c2cc(OCC(=O)NCCN3CCCc4ccccc43)ccc2O1 | 0 | 1 | nt | 5* | 14 | 7%
COCC(=O)N(Cc1cc2cc(OC)ccc2[nH]c1=O)c1ccccc1OC | 8 | 1 | i | 2.6* | 0 | 9%
Cc1cccc(OCc2nnc(SCC(=O)Nc3cc(C)on3)n2C)c1 | 0 | 1 | i | 1.1 | 15 | 5%
CC(C)Cc1nc2oc3c(NCc4cccnc4)ncnc3c2c2c1CCC2 | 11 | 1 | i | 2.6* | 16 | 19%
Cc1nnc2sc(-c3ccc(-c4ccc(Cl)c(C(F)(F)F)c4)o3)nn12 | 12 | 1.1 | nt | 3.7* | 10 | 11%
COc1ccccc1CNC(=O)C1CCN(S(=O)(=O)N2CC(C)CC(C)C2)CC1 (centres undefined) | 5 | 1 | i | 0.97 | 25* | 12%
CCCS(=O)(=O)N1CCC(C(=O)NCc2ccco2)CC1 | 0 | 0.98 | i | 1.1 | 11 | 4%
